# This is part of a sample that, as a whole, favours compounds with a hit. Of some 83,000 tested, about 20% had one in any assay.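 A percent growth of 40 corresponds to 60% growth inhibition; 0 means no net growth; -100 means all cells died. Active threshold: below 10.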 Values without a mark were called inactive. Activity calls are given as the source filed them.
# System: HL-60(TB) leukemia
# Assay: NCI-60 one-dose screen, 48 h (100 = growth as untreated, 0 = no growth, -100 = all killed)
# Details: 10 µM unless noted
row,SMILES,growth
1,CC(=O)OC1Oc2cc(C)c(C)cc2-c2oc(=O)c(-c3ccccc3)cc21 (centres undefined),-39.1% (active)
2,C=CCSc1nnc(COc2ccc3c(C)c(Cc4ccccc4)c(=O)oc3c2C)o1,96.1%
3,CN(C)CCNC(=O)c1ccc(-c2nc3ccc4[nH]ncc4c3c3c2C2CCC3C2)cc1 (centres undefined),-20.6% (active)
4,Cc1ccc(C)n1-c1ccccc1-n1c(C)ccc1C,82.2%

# Reference: PubChem BioAssay (NCI)
